Screens as filed in PubChem.
ssDAF-12 act = activators of S. stercoralis DAF-12 nuclear receptor. hit rate 1% among 370,000. HEK293 ssDAF-12/GRIP1 lit1-tk-luc reporter, luminescence; % of 3 µM dafachronic acid response. activation, % at 6.8 µM;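 active means activation above the mean over all tested compounds plus 3 SD, cut at about 0.9% in these data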;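 further: 0% = DMSO-only wells and 100% = 3 µM delta7-dafachronic acid wells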
DAX1 inh-1 = inhibitors of human orphan nuclear receptor DAX1 (NR0B1) | P51843 | HEK293 Gal4-DAX1 luciferase reporter, luminescence | hit rate 0.99% among 340,000 | inhibition, % at 6.75 µM;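 active means inhibition above the mean over all tested compounds plus 3 SD, cut at about 4.2% in these data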;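 further: 0% = DAX1-transfected cells with DMSO and 100% = empty-vector control cells with DMSO; inhibition shows as a rise in luminescence from relieved DAX1 repression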
Target sequence (P51843 207-470 limits assumed): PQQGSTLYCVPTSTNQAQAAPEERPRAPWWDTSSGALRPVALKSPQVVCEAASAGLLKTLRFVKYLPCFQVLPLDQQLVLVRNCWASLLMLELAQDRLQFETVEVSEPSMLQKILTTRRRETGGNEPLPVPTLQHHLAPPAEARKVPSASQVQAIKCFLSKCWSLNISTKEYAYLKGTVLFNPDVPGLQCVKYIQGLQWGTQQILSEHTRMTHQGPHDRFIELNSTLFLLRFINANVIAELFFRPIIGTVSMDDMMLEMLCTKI
DAX1 inh-2 = inhibitors of DAX1 repression of SF-1 activated StAR promoter; HEK293T StAR-luciferase reporter, SF-1/DAX-1 repression relief; inhibition, % at 6.8 µM; hit rate 1.1% among 370,000; AID 652010;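 active means inhibition above the mean over all tested compounds plus 3 SD, cut at about 3.6% in these data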;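 further: 0% = DAX-1 cells with DMSO and 100% = cells lacking DAX-1 with DMSO; higher inhibition means more luminescence from relief of DAX-1 repression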
hcDAF12 agonist = H. contortus DAF-12 activation, primary screen; HEK293 hcDAF-12 lit1-tk-luc reporter, luminescence; 0% DMSO, 100% Δ7-dafachronic acid; activation, % at 6.8 µM; hit rate 1.4% among 370,000;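 active means activation above the mean of all tested compounds plus 3 SD, cut at about 5.5% in these data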;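 further: 100% = response to 3 µM Δ7-dafachronic acid high control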
FXN GAA850 act = increases GAA850 frataxin promoter reporter activity; hit rate 0.56% among 360,000; HEK293 lucGAA850 FXN promoter luciferase reporter, 24 h; percent of 10 µM SAHA response; activation, % at 6 µM;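 active means activation above the average of all compounds screened plus 3 SD, cutoff fixed separately per campaign, cut at about 7.5% in these data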;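 further: 0% = DMSO wells and 100% = 10 µM SAHA wells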
hgDAF-12 ag = agonists of H. glycines DAF-12 nuclear receptor. hit rate 1.8% among 370,000. HEK293 GAL4-hgDAF12 UAS-luciferase reporter, agonist luminescence; normalized to butyrate control. activation, % at 6.8 µM;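 active means activation above a cutoff set at the mean of all screened compounds plus 3 SD, cut at about 10% in these data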;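 further: 0% = DMSO wells and 100% = sodium butyrate wells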
Starred values were filed as active, the others as inactive; · = no result shown. In the library only some 4.5% were active in any assay of this set; here they are far more common.

SMILES | ssDAF-12 act | DAX1 inh-1 | DAX1 inh-2 | hcDAF12 agonist | FXN GAA850 act | hgDAF-12 ag
COc1cccc(CCc2nnc(CCC(=O)N3CCCC3c3nccs3)o2)c1 (stereo not drawn) | -1.9 | 4.2* | -0.3 | -0.9 | 0.9 | -1.7
COC(=O)CSc1nnc(-c2n[nH]c3c2CCC3)n1N | -1.1 | · | 0.5 | -0.4 | · | 0.2
CCc1ccc(Cn2c(=O)n(Cc3ccc(C(=O)NCCCOC)cc3)c(=O)c3ccccc32)cc1 | -1.2 | · | -0.1 | 0.7 | · | 0.2
CCCc1cc(C(=O)Nc2nnc(C)s2)cs1 | -0.2 | 2.2 | 2.9 | 3.5 | 4.1 | 10.7*
Cc1ccc2c(C)c(C(=O)N3CCN(Cc4ccc5c(c4)OCO5)CC3)oc2c1C | -0.4 | 0.4 | 2.5 | 5.8* | 5.4 | 9.8
O=C(Nc1ccc(-c2nc3ccccc3s2)c(O)c1)C1=COCCO1 | 0.6 | 4.9* | 3.3 | 4.6 | 3.5 | 9.6
CCOC(=O)C1=CC[C@H]2c3c(c4ccccc4n3C)C(=O)C1N2C | -1.0 | 5.1* | 0.2 | 0.7 | 1.8 | -1.1
O=C(NCCc1ccccc1Cl)[C@@H]1CCCN1C(=O)[C@@H](NC(=O)N1CCOCC1)C1CCCCC1 | -0.2 | · | -0.5 | 0.1 | · | 2.4
O=P(O)(O)c1ccccc1OCCOCCOCCOCCOc1ccccc1P(=O)(O)O | 0.2 | 4.4* | 2.6 | 4.5 | 3.5 | 6.8
c1ccc(CSCc2nc3ccccc3[nH]2)cc1 | -0.7 | 2.0 | 1.0 | 6.4* | 4.6 | 6.5
CCC(CC)CN1CCC(CN2C(=S)NC[C@@H]2CC(C)C)CC1 | -1.4 | 0.7 | 3.7* | 0.1 | 0.7 | 1.4
Cn1cc(C(=O)N/N=C/C2=C(N3CCOCC3)C(=C/c3ccc([N+](=O)[O-])cc3)/CC2)ccc1=O | -1.0 | -1.3 | 0.4 | 0.2 | 3.5 | 11.5*
CN(C(=O)[C@H]1O[C@@H](n2cnc(C(N)=O)n2)[C@H](O)[C@@H]1O)c1ccccc1 | -1.0 | · | 0.3 | -1.2 | · | 0.1
Oc1ccc(/C=N/Nc2cccc3cccnc23)c(O)c1 | -0.1 | 0.1 | 2.2 | 2.9 | 1.1 | 5.0
CSc1nsc(SCC(=O)NC2CCCCC2)n1 | 0.1 | 0.0 | 1.2 | 5.6* | 4.6 | 3.1
O=C(CCCOc1ccccc1)Nc1nc2ccccc2[nH]1 | -1.3 | 2.5 | 1.6 | 4.0 | 3.3 | 11.8*
Cc1ccc(C2=N/C(=C/N3CCOCC3)C(=O)O2)cc1 | -0.7 | -0.6 | 1.5 | 0.9 | 3.3 | 7.9
COc1ccc(N(CC(=O)Nc2cc([N+](=O)[O-])ccc2C)S(C)(=O)=O)cc1OC | 1.3* | -0.4 | -0.8 | -0.3 | 3.5 | -0.3
COc1ccc(-c2cc(C(=O)N3CCCCCC3)no2)cc1OC | -0.5 | 1.0 | 0.4 | 0.8 | 5.5 | 10.5*
CCC(C)NC(=O)C1CCN(S(=O)(=O)c2ccc3[nH]c(=O)oc3c2)CC1 (stereo not drawn) | -1.3 | · | 0.7 | -1.5 | · | -1.9
CCOC(=O)[C@]12CCCCC/C=C\1N(Cc1ccc(OC)cc1)C(=O)[C@H]2CC(=O)NCC12CC3CC(CC(C3)C1)C2 | -1.4 | · | -0.2 | -1.0 | · | -1.8
CCOC(=O)c1ccc(NC(=O)Nc2ccc3c(c2)OCCO3)cc1 | -1.5 | -0.8 | -2.2 | -3.0 | -3.1 | -1.6
CCOC(=O)N1CCN(C(=O)COc2cc(=O)n(CC)c3ccccc23)CC1 | -1.5 | 8.2* | -0.4 | -0.9 | -2.8 | -0.5
Cc1cc(NC(=O)CSCC(=O)Nc2nc3ccc(F)cc3s2)no1 | 0.2 | 0.4 | 1.2 | 5.7* | 2.1 | 2.0
CC(C)c1ccc(NC(=O)Nc2nc(C(C)N)cs2)cc1 (stereo not drawn) | -0.9 | · | -0.8 | 0.6 | 0.1 | -3.0
COC(=O)[C@H](C(C)C)N1CCc2nnn(Cc3ccc(C)cc3)c2-c2cc(F)ccc2S1(=O)=O | -2.0 | · | -1.1 | -2.7 | · | -2.1
C[C@@H]1CNC(=O)c2c(C(=O)N3CCN(c4ccccc4)CC3)ncn21 | -0.7 | · | 0.0 | -1.7 | · | -3.2
